Measured values taken from the supplement of paper PMC3334620.
The full ranking holds about 33,000 sequences; the median of “E-score (-0.5 to 0.5)” is about -0.016, and the highest 2% start at about 0.31. The sample as a whole holds a higher share of the highest values than the screen did.

Each sequence was assayed against Cst6 (UniProt P40535) (assay: PBM E-score (8-mer binding enrichment) (E-score (-0.5 to 0.5)); higher = stronger / more preferred TF binding). Details: protein concentration: 200 nM; construct: GST-DNA-binding domain.
Procedure, shortened: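 Detection of bound protein used fluorescent anti-GST, with scans normalised by masliner. The proteins were GST-tagged yeast transcription factors applied at about 100-200 nM to universal all-10-mer Agilent arrays made double-stranded by primer extension. Each ungapped eight-base word, pooled with its reverse complement, was scored with an E-score from the Universal PBM Analysis Suite.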

Chain of UniProt P40535 (P40535 whole entry, the tested form may be a part): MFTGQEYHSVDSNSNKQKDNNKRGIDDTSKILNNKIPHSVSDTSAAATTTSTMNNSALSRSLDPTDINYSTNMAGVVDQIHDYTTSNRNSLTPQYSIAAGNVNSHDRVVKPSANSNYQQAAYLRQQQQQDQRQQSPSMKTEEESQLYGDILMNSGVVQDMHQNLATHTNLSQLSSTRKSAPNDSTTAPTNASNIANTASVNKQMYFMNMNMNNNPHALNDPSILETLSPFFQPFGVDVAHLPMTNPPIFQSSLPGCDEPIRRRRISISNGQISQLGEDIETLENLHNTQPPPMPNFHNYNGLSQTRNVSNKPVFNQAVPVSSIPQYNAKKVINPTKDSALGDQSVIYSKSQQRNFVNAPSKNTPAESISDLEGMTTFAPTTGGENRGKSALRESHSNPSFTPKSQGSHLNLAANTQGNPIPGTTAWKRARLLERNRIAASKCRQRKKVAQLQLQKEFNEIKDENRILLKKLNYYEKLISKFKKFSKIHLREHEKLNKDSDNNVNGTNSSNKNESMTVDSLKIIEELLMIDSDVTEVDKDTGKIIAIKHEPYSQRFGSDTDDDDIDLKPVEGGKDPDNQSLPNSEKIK

Sequence	PBM E-score
CGTCACGC	0.441
TACGTAAA	0.42
ACATCTGC	-0.0513
ACTATATC	0.128
AGGACGTA	-0.126
AATCATGC	0.0631
AACTGCCT	0.129
CGACAACA	0.243
ACGTACGT	0.311
ATAATAAA	0.325
ACCCCCGC	-0.33
ATAAGCTC	-0.0286
GCGGTGAC	0.345
GATGTAAC	0.341
ACGCTCAT	0.114
ACGGCAAG	0.0822
CTCACGGC	0.105
AGAAAATG	0.0622
CTGGCGTC	-0.0408
GCGCAATA	-0.079
ATATGATA	0.296
TCGGACAA	0.0914
ATAATCAG	0.106
TATTAAAA	0.323
GCGATTAC	0.184

Sequence	PBM E-score
CCTTTTCG	0.021
CGTCACCC	0.466
ATAGTGAC	0.392
CACGCCCA	-0.21
ACAAAGAA	0.247
AAGTCACG	0.0378
AATGACAC	0.273
CCTATGGC	-0.219
CCAGGGCC	-0.39
AGCTGAGA	-0.101
ATACCACG	0.128
AGGACTGG	-0.203
CCGATCTA	-0.27
AGTGGGTG	0.0423
AGTACGTC	0.205
ACGTAAAA	0.354
ATTATGCG	0.217
ATCAGTTC	-0.0191
AGCATCAC	0.0541
AACAATAA	0.204
GGCTACAC	-0.0907
ACGGCAAT	0.329
CGACGTAA	0.451
CATGCGTA	0.15
GGCATACA	-0.102

Sequence	PBM E-score
CCGCAGGA	-0.234
CGGTCATA	0.298
GTCACATA	0.245
CATCATGG	0.249
ATTAAGCG	0.108
TCCTCCGA	-0.395
GTACGTGA	0.108
TCCGACGA	-0.0151
AATGACTA	0.041
CGTAATTA	0.362
GTCTAGAC	-0.0977
GACATCAA	0.327
AATTACGC	0.331
TGACAACA	0.346
ATAAGTAA	0.164
GTACATAA	0.085
TACTAATA	0.222
ATGAAATC	0.314
ATGTCAAA	0.237
TTACGAAA	0.284
CGAAATCA	0.269
GATAGCGC	-0.152
AATATAAG	0.352
ATTATGTG	0.228
CTACATAA	-0.0447

Sequence	PBM E-score
CGTCATAG	0.468
GATACGGA	0.111
ATAGTCGA	0.168
AGTCTAGA	-0.124
TCTGTCAA	0.111
ACGCTGGC	-0.207
CTATTTAA	-0.0505
AACAGAAC	0.032
AATATGTA	0.211
CCGCCGTC	0.206
CTACGGCA	0.283
CCACGGCC	-0.0591
AATATGTC	0.319
ATGCGTCC	-0.213
GATGACAC	0.286
GAATGACA	0.259
CCTGACAC	0.029
CCGTCGGA	-0.114
AGAGCTCA	-0.192
ACCTCTCA	-0.0889
ATGTGACA	0.151
ATTGATGA	0.296
CTGAAACA	-0.0169
CAAACCCC	-0.178
CAGTGACC	-0.0895

Sequence	PBM E-score
CGTCACAC	0.414
CTTACGCC	0.193
TAGTGACA	0.338
CCTTGACC	-0.19
TGCCAAAA	0.0693
AAATGACT	0.0956
ATATATAA	0.324
CGCTGACA	0.166
GATAATCA	0.131
CCAAACCC	-0.126
ACATGACG	0.435
ACTCAAGT	-0.053
CACAACCA	0.124
ATAATAAC	0.205
CAGCGCCC	-0.0102
TGACGTAA	0.499
AATCATCG	0.039
GGTAATAA	0.247
ATGCGTCG	0.0508
GAGATCGA	0.0615
GTTACGGA	0.11
AAATCCTA	0.0429
GCCGCGGA	0.0146
CGACGGGC	0.0567
GTAATGGA	0.353

Sequence	PBM E-score
GAAGAACA	0.131
AGTGAACG	-0.0226
AATGATGC	0.347
CAATGCGA	0.136
AACGTAAT	0.453
GGTCAATA	0.0678
AGTGTGCC	-0.088
ACTCATCA	0.00088
GGACCTAA	-0.105
ATTGATTA	0.308
AACATAAT	0.246
ATGTCATA	0.442
AAAAATAT	0.309
CGAAAGCA	-0.0132
CGTCATCA	0.487
GAATGTCA	0.206
ACGTAATA	0.482
GGTCATCA	0.247
AAACGTTG	-0.106
TATAAATA	0.294
CCCGTATA	-0.0644
CCACCTAA	-0.0425
CCCTAACA	0.127
TCGTAACA	0.129
CACGTCAC	0.489

Sequence	PBM E-score
GGATGCAA	-0.129
CCAGTTCG	-0.0928
AAACAGGT	0.0221
AGGGCTAG	-0.242
AGAATGAC	0.354
GCGTTAAA	-0.0116
AAGATGAC	0.345
GCAACCCA	-0.0438
GGAAAAGA	0.0532
CTCATCTA	-0.113
GATATTAC	0.352
ACGCGTCT	-0.0602
TAATATCA	0.319
AACGTATA	0.215
AGCGGCGC	0.107
AATTTCGG	0.127
GGACAAAA	0.106
ATCATTGA	0.306
AGCCGACA	-0.162
AAGCTCAC	-0.167
CTCGGACC	-0.18
CTCCGCAC	-0.0765
ACGGCGCT	0.251
AGTCATCC	-0.0119
CACGTACA	-0.0529

Sequence	PBM E-score
TATATATA	0.315
ATTCACAC	0.134
AGTACTGC	-0.173
ACTGCGTC	0.147
ACATCGGC	-0.0191
ATCCCGTG	0.0123
GGTGATGA	0.362
GCTGGTCC	-0.241
CGCCCACC	-0.0447
GCGTCAAC	0.335
ACCATGAC	0.395
CAACTTCG	0.0207
CCCCTTAA	-0.212
TTACGTAA	0.493
CCATTGCA	0.024
CTCCGATA	-0.203
CAATATTG	0.306
CCTTCTCG	-0.264
ACGTATAT	0.237
CCGTTATA	-0.00095
CTGATGTC	0.287
ACGGTCAC	0.152
GTCATGCA	0.36
CCTCGAAA	0.0797
AACGCGGC	0.261

Sequence	PBM E-score
AAACGGCC	0.084
ATTTGTGA	0.146
ACCATCTA	-0.207
CTGATGCC	0.113
CTATATAC	0.338
CTATCATA	0.14
CCTAATAA	0.00168
AGACGTCC	-0.00823
ATTAAATA	0.267
AATAAACG	0.157
GGTCAACC	-0.0743
AGCATGCA	-0.103
ACGTAAGG	0.347
ACCGTCAT	0.418
ACGTCATC	0.497
AGCCAGTC	-0.244
CCGCAGCA	0.0617
CTTACGAA	0.119
ACGGGACA	-0.177
AATGTAAC	0.0559
ATACGCAA	0.283
TGAAGTCA	0.372
GAGGTGAA	-0.0049
CATAATTA	0.304
ATCAAGTC	0.0221

Sequence	PBM E-score
ATACGTAC	0.198
AGGCGTCA	0.256
GAGTTGGA	-0.0506
GTAGCGAC	-0.304
GTAGGACA	-0.0243
GGAGCTGA	-0.207
ATCATCAG	0.259
ACCGTTCG	0.0621
GGCGATTA	0.188
CGGAGATC	-0.205
GGCATCAA	0.0768
AACGTACC	-0.185
AATGACCT	0.25
ATCAGACA	-0.00162
GGTCACCA	-0.148
GGAGACGA	-0.0641
AGATGACT	0.0398
ATATGTCG	0.185
AACTGCTC	-0.0302
GGTGACCA	-0.0455
CGATTGAG	-0.0697
GACGTCAA	0.479
AAGAAAGT	0.153
ATGACATA	0.45
ATGTCTTC	-0.153

Sequence	PBM E-score
AGGGTGAC	0.345
ATAGTGAA	-0.00864
GAGAGAGC	-0.197
ACGGGTCA	-0.0243
ACGCCGTA	0.349
GCGGCGTA	0.23
CGCAGTAG	-0.101
ACCGGTGC	-0.105
GAGATGAC	0.239
ATTGAGCG	-0.0477
CTCATATA	-0.0189
AGATGACC	0.0152
CTGTCGCA	-0.146
AGCGCGGC	0.115
AATTTTAA	0.25
TCAGCTGA	0.152
AAGTAATC	0.179
CAGACTTA	-0.094
ACATATTA	0.312
CAGTCACC	-0.113
ACATTTCC	0.13
TCTCATCA	0.181
CAGATGAG	0.0374
GAATATAA	0.111
CGGTGACG	0.476

Sequence	PBM E-score
ACTTCGTA	-0.0634
GCCGCCGA	0.0801
ACCTCCGT	-0.0629
AAAAGGTA	-0.0898
AAGCTAAG	-0.252
ACACTCCC	-0.177
TTCATAAA	0.212
CTAGTCAA	-0.127
CAATAAAA	0.165
AGAATGAG	-0.0205
AGACCTCA	0.022
CAAGACCC	-0.197
GGCATCAC	0.227
ACGACGAA	0.0916
AGTTGACG	0.324
ACTGTCAT	0.0752
ACAGGGTC	-0.231
AGGAGAAG	-0.154
CGAACGAG	-0.108
ATCATACC	0.259
AGTCACGC	-0.07
CACGTGAC	0.148
CCATGACA	0.271
ACGCCGTC	0.389
ATCATTTG	0.165

Sequence	PBM E-score
AATTGCGG	-0.0187
CCGTAAAC	0.0456
CTCACCAC	-0.0767
GCAGTAAC	-0.065
ATGTGACC	0.0452
GCGCCTAC	0.136
TCGCGTAA	0.314
ATTACCTG	0.14
CTAATAAA	0.169
AAGACGCG	-0.111
TCACGTGA	0.1
GTAAGTCA	0.132
ACGGTGAC	0.307
GGCAGGCC	-0.332
CAATAAGA	0.181
AATACGTG	0.176
CTCTTAAA	0.112
TGACATAA	0.477
TAATGAGA	0.0949
GTAGTGAA	0.0467
GTTGGACA	-0.0168
ATAACGAA	0.217
CTATGACC	0.193
CCGGCCAA	-0.232
GACAGAAA	0.311

Sequence	PBM E-score
ACGTTATA	0.31
ACGGCTCG	0.312
CGTAATTC	0.309
CAAGTCTC	-0.247
TAGTGCCA	-0.123
GAAAATTA	0.195
ACATCAGG	0.163
CGTCAGAG	0.365
TCATGTCA	0.382
ACGGCGAG	0.18
CCAGAAGG	-0.0896
AAGGCGCT	0.118
AATGGTGA	0.184
AGAGGTTC	-0.11
AGGCAAAT	0.164
GCGCGTTA	0.0245
ACGGCGTC	0.347
AAGTCTGC	-0.226
GATATATA	0.304
AATGATAT	0.322
AAGGGGCA	-0.178
